From PubChem BioAssay (Tox21) come the findings set out here.

SMILES strings stand for the structures. Records with an inconclusive call do not appear. Values without a mark were called inactive. Calls of active or inactive are those of the source. Unless noted, calls follow the shape of the dose curve; as a rule, active = well fitted curve in the direction sought with a large enough effect in the repeat runs; inconclusive = weak or mixed curves; inactive = no such curve, though single readings can be large; an effect the other way counts as inactive or inconclusive.

Experiment [1] can be described thus: qHTS assay to identify small molecule antagonists of the estrogen related receptor (ERR) signaling pathway from Tox21 library - cell viability counter screen (AID 1224834). Also: nearly all actives have a fitted effect of over 30% in size. The method, boiled down:
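Compounds in DMSO were pinned onto ERR cells that had been incubated for 6 h, and the plates were held at 37 C for 17.5 h. CellTiter-Fluor reagent was then added and fluorescence was measured after 30 min.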
(In general: qHTS replaces the single test concentration by a dilution series.)

Experiment [2] deals with Luciferin 4-monooxygenase (Photinus pyralis) (UniProt P08659). Put plainly: qHTS assay to identify small molecule inhibitors of firefly luciferase (AID 1224835). Also: nearly all actives have a fitted effect of over 25% in size. Also: potency is read from the fitted curve at half-maximal effect. As to activity change, negative = inhibition: series mostly up to about 120 µM. A digest of the protocol:
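Quantitative HTS format; KM concentrations of both substrates. Purified P. pyralis FLuc activity quantified from luminescence images.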

The nature of experiment [3]: qHTS assay to identify small molecule agonists of the constitutive androstane receptor (CAR) signaling pathway - cell viability counter screen (AID 1224836). Also: series mostly up to about 92 µM; nearly all actives have a fitted effect of over 45% in size. The method, boiled down:
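Cells were seeded and incubated 4 hrs. Compounds were added across 15 concentrations together with PK11195 at 0.75 uM final. Plates were incubated 23 hrs at 37 C. CellTiter-Fluor was added and fluorescence measured.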

Experiment [4] is described as follows: qHTS assay to identify small molecule antagonists of the constitutive androstane receptor (CAR) signaling pathway - cell viability counter screen (AID 1224837). Also: series mostly up to about 92 µM; nearly all actives have a fitted effect of over 45% in size. The method, boiled down: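 Cells are seeded, rested 4 hr at 37 C/5% CO2, dosed with compound (15-point series) and 50 nM CITCO, incubated a further 23 hr, and then CellTiter-Fluor reagent is added before fluorescence is read. The line is HepG2 with stable hCAR and CYP2B6-2.2kb.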

Experiment [5] deals with Nuclear receptor subfamily 1 group I member 3 (Homo sapiens) (UniProt Q14994). Briefly: qHTS assay to identify small molecule antagonists of the constitutive androstane receptor (CAR) signaling pathway (AID 1224838).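 Also: HepG2 cells stably expressing hCAR with CYP2B6 luciferase reporter stimulated by CITCO; nearly all actives have a fitted effect of over 40% in size.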 The method, boiled down: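 Luminescence from a CYP2B6-2.2kb promoter reporter in hCAR-expressing HepG2 cells reflects CAR signaling. Cells received compounds at 15 concentrations and 50 nM CITCO (final), then incubated 24 h at 37 C/5% CO2.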

Experiment [6] shares this target. Put plainly: qHTS assay to identify small molecule agonists of the constitutive androstane receptor (CAR) signaling pathway (AID 1224839). Also: nearly all actives have a fitted effect of over 15% in size. Also: potency is read from the fitted curve at half-maximal effect. The method, boiled down:
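Cells were plated and incubated 4 hrs, then dosed with compounds at 15 concentrations. PK11195 was added to 0.75 uM final. After 24 hrs at 37 C, luciferase luminescence was measured.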

The nature of experiment [7]: qHTS assay to identify small molecule antagonists of the estrogen related receptor signaling pathway with the pleiotropic PPARgamma coactivator (PGC) from Tox21 10K library - cell viability counter screen (AID 1224840; active = well fitted cell-killing curve with a large enough effect in the repeat runs, not every such curve was filed as active; also: nearly all actives have a fitted effect of over 40% in size). A digest of the protocol:
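Cell viability is measured by CellTiter-Fluor fluorescence in PGC/ERR cells that receive compounds after a 6-hour attachment period and are then incubated 17.5 hours at 37 C.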

The nature of experiment [8]: qHTS assay to identify small molecule antagonists of the estrogen related receptor signaling pathway with the pleiotropic PPARgamma coactivator (PGC) from Tox21 10K library (AID 1224841; call rule not given here; also: series mostly up to about 92 µM; actives are mostly falling curves and most rising ones were filed inactive; nearly all actives have a fitted effect of over 50% in size). The method, boiled down: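 Cells stably carrying the PGC/ERR reporter, seeded at 2,000 per well, received pin-transferred compounds 6 h post-plating. Exposure lasted 18 h at 37 C. Signal: One-Glo luminescence.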

The nature of experiment [9]: qHTS assay to identify small molecule agonists of the estrogen related receptor signaling pathway with the pleiotropic PPARgamma coactivator (PGC) from Tox21 10K library (AID 1224842). Also: nearly all actives have a fitted effect of over 15% in size. Also: potency is read from the fitted curve at half-maximal effect. A digest of the protocol:
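PGC/ERR reporter cells (NTP line) were seeded 2,000 per well, rested 6 h at 37 C/5% CO2, then pin-dosed with compounds in DMSO for 18 h at 37 C; luciferase read by One-Glo luminescence after 30 min at room temperature.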
% is scaled to controls: 0 for no effect and ±100 for the full control effect.

Nuclear receptor subfamily 1 group I member 3 (Homo sapiens), sequence (Q14994 whole entry, looked up): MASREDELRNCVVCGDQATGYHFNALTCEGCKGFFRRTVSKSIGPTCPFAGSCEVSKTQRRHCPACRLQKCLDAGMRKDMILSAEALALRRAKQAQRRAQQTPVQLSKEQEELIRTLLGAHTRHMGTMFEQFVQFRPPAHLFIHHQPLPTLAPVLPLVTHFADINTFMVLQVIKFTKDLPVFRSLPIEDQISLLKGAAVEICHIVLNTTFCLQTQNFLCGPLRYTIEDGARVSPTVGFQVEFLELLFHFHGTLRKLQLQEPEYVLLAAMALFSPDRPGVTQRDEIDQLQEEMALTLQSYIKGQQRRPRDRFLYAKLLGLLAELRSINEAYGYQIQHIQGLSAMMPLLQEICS
Luciferin 4-monooxygenase (Photinus pyralis), sequence (P08659 whole entry, looked up): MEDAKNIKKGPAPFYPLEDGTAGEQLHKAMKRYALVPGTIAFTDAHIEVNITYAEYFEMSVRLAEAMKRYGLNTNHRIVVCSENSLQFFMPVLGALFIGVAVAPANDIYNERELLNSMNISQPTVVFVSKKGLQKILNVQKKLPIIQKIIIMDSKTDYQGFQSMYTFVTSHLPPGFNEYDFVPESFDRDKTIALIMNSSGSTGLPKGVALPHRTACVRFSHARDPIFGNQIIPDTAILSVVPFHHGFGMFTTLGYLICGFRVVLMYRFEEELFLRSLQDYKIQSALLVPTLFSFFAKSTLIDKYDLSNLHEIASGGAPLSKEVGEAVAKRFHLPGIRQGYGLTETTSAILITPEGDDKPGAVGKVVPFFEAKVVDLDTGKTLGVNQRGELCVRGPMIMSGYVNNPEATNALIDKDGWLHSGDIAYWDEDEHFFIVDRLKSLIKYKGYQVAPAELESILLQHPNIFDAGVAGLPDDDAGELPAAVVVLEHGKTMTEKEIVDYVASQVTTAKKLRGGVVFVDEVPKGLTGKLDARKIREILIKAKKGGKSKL

`CCOC(=O)Cn1c(=O)sc2cccc(Cl)c21`: the Potency entry in experiment [1], in experiment [2], in experiment [5], in experiment [8] and in [9] was “inactive” in each case. Moreover, the outcome in [3], in [4] and in experiment [7] was inactive. Also, in experiment [6], the Potency was 54.5 µM (active).
On to `COC(=O)[C@H]1[C@H]2C[C@@H]3c4[nH]c5cc(OC)ccc5c4CCN3C[C@H]2C[C@@H](OC(=O)COc2ccc(OC)cc2)[C@@H]1OC`, for which the Potency result in [1], in experiment [2], in experiment [5], in [6], in experiment [8] and in experiment [9] was “inactive” each time. The compound was called inactive in experiment [3], in experiment [4] and in [7].
Regarding `CCC(=O)Nc1cccc(N)c1`, the Potency entry in [1], in experiment [2], in experiment [5], in experiment [6], in [8] and in experiment [9] was “inactive” in each case. In addition, the call in experiment [3], in experiment [4] and in experiment [7] was inactive.
Regarding `FC(F)(F)C(F)(F)C(F)(F)C(F)(F)C(F)(F)C(F)(F)C(F)(F)C(F)(F)C(F)(F)C(F)(F)F`, the viability change, negative = cytotoxic in experiment [1] was 3.38% [at 8.39 µM]; in experiment [3] it was 1.23% [at 8.39 µM]; in experiment [7], -2.77% [at 8.39 µM]. In addition, in [2], the activity change, negative = inhibition is -2.43% [at 10.5 µM]. For the same compound, the activity change, negative = cytotoxicity in experiment [4] was 0.303% [at 8.39 µM]. For the same compound, in [5], the activity, negative = inhibition is 41.9% [at 8.39 µM].
In the case of `Cc1ccccc1Br`, the Potency entry in experiment [1], in [2], in [5], in experiment [6], in [8] and in experiment [9] was “inactive” each time. Further, the call in experiment [3], in [4] and in [7] was inactive.
On to `CC(C)(C)C(=O)/C=C/c1ccc(Cl)cc1`, for which the Potency result in experiment [1], in experiment [5], in experiment [6], in experiment [8] and in experiment [9] was “inactive” throughout. Further, the Potency in experiment [2] is 25.2 µM (active). Also, the outcome in [3], in experiment [4] and in experiment [7] was inactive.
Take `C=C(C)C(=O)OCCC(C)OC(=O)C(=C)C` (stereo not drawn): the Potency result in [1], in experiment [2], in experiment [5], in experiment [6], in experiment [8] and in experiment [9] was “inactive” in each case. For the same compound, the compound was classed as inactive in experiment [3], in experiment [4] and in experiment [7].
Regarding `COc1ccc(COC=O)cc1`, the Potency result in experiment [1], in experiment [2], in experiment [5], in experiment [6], in experiment [8] and in [9] was “inactive” each time. Further, the call in [3], in [4] and in experiment [7] was inactive.
For the compound `CN(C)C(=O)Nc1ccccc1`, the Potency result in experiment [1], in [2], in experiment [5], in experiment [6], in experiment [8] and in experiment [9] was “inactive” in each case. The result in experiment [3], in experiment [4] and in experiment [7] was inactive.
As to `O=[N+]([O-])c1ccc(Oc2ccc([N+](=O)[O-])cc2)cc1`, the Potency result in experiment [1], in [2], in experiment [5], in experiment [6], in [8] and in [9] was “inactive” each time. Besides, the compound was classed as inactive in experiment [3], in experiment [4] and in [7].
In the case of `CC(C)COC(=O)C(C)C`, the Potency entry in experiment [1], in experiment [2], in [5], in experiment [6] and in experiment [9] was “inactive” throughout. Also, the compound was called inactive in experiment [3], in experiment [4] and in experiment [7].
`CCCCCCOC(=O)c1ccccc1O`: the Potency result in experiment [1], in experiment [5], in experiment [6], in experiment [8] and in experiment [9] was “inactive” throughout. The Potency in experiment [2] was 17.8 µM (active). The call in experiment [3], in experiment [4] and in experiment [7] was inactive.
`CCCCCCOC(=O)CC(CC(=O)OCCCCCC)(OC(=O)CCC)C(=O)OCCCCCC`: the Potency result in experiment [1], in experiment [2], in experiment [5], in experiment [6], in experiment [8] and in experiment [9] was “inactive” in each case. Further, the compound was classed as inactive in experiment [3], in experiment [4] and in experiment [7].
Take `CCCCc1ccc2cccc(S(=O)(=O)O)c2c1`: the Potency entry in [1], in experiment [2], in [5], in experiment [6], in [8] and in experiment [9] was “inactive” each time. The result in experiment [3], in [4] and in experiment [7] was inactive.
`CC1(C)OC(=O)Nc2ccc(Br)cc21`: the Potency entry in experiment [1], in [2] and in experiment [6] was “inactive” each time. For the same compound, the compound was called inactive in [3], in [4] and in [7].
In the case of `Cc1nc(-c2ccc(OCC(C)C)c(C#N)c2)sc1C(=O)O`, the Potency entry in [1], in experiment [5] and in experiment [8] was “inactive” in each case. In addition, the figures for the Potency in experiment [2], in [6] and in experiment [9] were 0.309 µM (active), 0.075 µM (active) and 668 nM (active), respectively. Moreover, the compound was classed as inactive in experiment [3], in experiment [4] and in experiment [7].
For `COC(=O)C1=C(C)NC(C)=C(C(=O)OCC(C)=O)C1c1ccccc1[N+](=O)[O-]` (stereo not drawn), the Potency result in experiment [1], in experiment [2], in experiment [5], in [6], in experiment [8] and in experiment [9] was “inactive” throughout. In addition, the compound was called inactive in experiment [3], in experiment [4] and in experiment [7].
On to `c1ccc(CCCc2ccccn2)cc1`, for which the Potency result in experiment [1], in [5] and in [8] was “inactive” throughout. In addition, in experiment [2], the Potency is 31.7 µM (active). For the same compound, the result in experiment [3], in experiment [4] and in [7] was inactive.
`COc1cc(CCC(C)=O)ccc1O`: the Potency entry in experiment [1], in [2], in experiment [5], in experiment [6], in experiment [8] and in experiment [9] was “inactive” throughout. In addition, the outcome in experiment [3], in experiment [4] and in experiment [7] was inactive.
With `CC(=O)N[C@@H](CCC(N)=O)C(=O)O`, the Potency entry in [1], in [2] and in experiment [6] was “inactive” in each case. The compound was called inactive in [3], in [4] and in [7].
Take `CCCCCCCCN(C)CCCCCCCC`: the Potency result in experiment [1], in experiment [2], in experiment [5], in experiment [6], in experiment [8] and in experiment [9] was “inactive” in each case. Further, the outcome in [3], in [4] and in experiment [7] was inactive.
As for `O=Cc1ccccc1[N+](=O)[O-]`, the Potency entry in experiment [1], in experiment [2], in [5], in [8] and in experiment [9] was “inactive” in each case. In addition, the outcome in experiment [3], in [4] and in experiment [7] was inactive.
For the compound `CC12CCC(CC1=O)C2(C)C` (stereo not drawn), the Potency result in [1], in experiment [2], in experiment [5], in experiment [6], in experiment [8] and in [9] was “inactive” each time. In addition, the call in experiment [3], in experiment [4] and in experiment [7] was inactive.
Regarding `C(=C(c1ccccc1)c1ccccc1)c1ccccc1`, the Potency entry in experiment [1], in experiment [2] and in experiment [5] was “inactive” each time. For the same compound, the compound was classed as inactive in experiment [3], in experiment [4] and in experiment [7].
In the case of `C=CC(=O)N1CCOCC1`, the Potency result in experiment [1], in experiment [2], in experiment [5], in [8] and in experiment [9] was “inactive” each time. Further, the compound was classed as inactive in experiment [3], in experiment [4] and in [7].
